This note sets out measurements from PubChem BioAssay (EPA / NIEHS).

Inconclusive results are not listed. Active and inactive are the calls of the source. How the source made its calls: active means hit-call score of the fitted dose curve at least 0.9, where 1 is the maximum; inconclusive means response in the unintended direction; inactive means score below 0.9.

Read-out in one test: alkyl and aryl transferase (GSTA2), GSTA2 (gene 2939)
Description: CLD_GSTA2_24hr: CellzDirect (CLD) Gene Expression Assay for alkyl and aryl transferase (GSTA2) at 24 hours (AID 2283693). A digest of the protocol: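 GSTA2 transcript levels were quantified by quantitative nuclease protection assay in primary human hepatocytes 24 h after daily dosing with fresh solutions at multiple concentrations; 0.2% DMSO vehicle as baseline, cytotoxicity flagged morphologically.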
Regarding `COC(=O)c1ccccc1S(=O)(=O)NC(=O)Nc1nc(C)nc(OC)n1`, the outcome was inactive.

On to `CCOC1Oc2ccc(OS(C)(=O)=O)cc2C1(C)C` (stereo not given), for which the molecule was classed as inactive.

As for `Clc1ccccc1-c1nnc(-c2ccccc2Cl)nn1`, the molecule was called inactive.

`Oc1ccc(Cl)cc1Cc1ccccc1`: the molecule was called inactive.

Take `O=[N+]([O-])/N=C1\NCCN1Cc1ccc(Cl)nc1`: the outcome was inactive.

`COC(=O)c1ccccc1CS(=O)(=O)NC(=O)Nc1nc(OC)cc(OC)n1`: the call was inactive.

On to `COC(=O)c1ccccc1S(=O)(=O)NC(=O)N(C)c1nc(C)nc(OC)n1`, for which the outcome was inactive.

In the case of `N#Cc1c(Cl)c(Cl)c(Cl)c(C#N)c1Cl`, the outcome was inactive.

Turning to `CCN(CC)C(=O)SCc1ccc(Cl)cc1`, the call was inactive.

In the case of `CC(C)N(C(=O)COc1nnc(C(F)(F)F)s1)c1ccc(F)cc1`, the outcome was inactive.

As to `O=[N+]([O-])c1c(Cl)c(Cl)c(Cl)c(Cl)c1Cl`, the molecule was called inactive.

For the molecule `CC(C)(C)C(O)/C(=C\c1ccc(Cl)cc1Cl)n1cncn1` (stereo not given), the molecule was called inactive.

For `CNC(=O)Oc1cccc(N=CN(C)C)c1`, the result was inactive.

Consider `O=S(=O)(O)C(F)(F)C(F)(F)C(F)(F)C(F)(F)C(F)(F)C(F)(F)C(F)(F)C(F)(F)F`, for which the molecule was called inactive.

As for `O=C(NC(=O)c1c(F)cccc1F)Nc1ccc(OC(F)(F)C(F)OC(F)(F)F)c(Cl)c1` (stereo not given), the outcome was inactive.

As for `CCC(C)Nc1c([N+](=O)[O-])cc(C(C)(C)C)cc1[N+](=O)[O-]` (stereo not given), the result was inactive.

For the molecule `CC(C)OC(=O)Nc1cccc(Cl)c1`, the molecule was classed as inactive.

On to `CCCN(CCC)c1c([N+](=O)[O-])cc(C(F)(F)F)cc1[N+](=O)[O-]`, for which the outcome was inactive.

For `OCCOc1ccccc1`, the molecule was called inactive.

For the molecule `O=S1OCC2C(CO1)C1(Cl)C(Cl)=C(Cl)C2(Cl)C1(Cl)Cl` (stereo not given), the call was inactive.

Turning to `CCS(=O)(=O)c1cccnc1S(=O)(=O)NC(=O)Nc1nc(OC)cc(OC)n1`, the molecule was called inactive.

Take `CCOCN(C(=O)CCl)c1c(C)cccc1CC`: the molecule was classed as inactive.

In the case of `C[C@H]1[C@H](c2ccc(Cl)cc2)SC(=O)N1C(=O)NC1CCCCC1`, the outcome was inactive.

For `Cc1cc(C)nc(NC(=O)NS(=O)(=O)c2ccccc2C(=O)OC2COC2)n1`, the molecule was called inactive.

In the case of `CC1(c2ccc(Oc3ccccc3)cc2)OC(=O)N(Nc2ccccc2)C1=O` (stereo not given), the molecule was called inactive.

Consider `CCC(C)(NC(=O)c1cc(Cl)c(C)c(Cl)c1)C(=O)CCl` (stereo not given), for which the molecule was classed as inactive.

Read-out in the next test: sulfotransferase (SULT2A), SULT2A1 (gene 6822)
Description: CLD_SULT2A_24hr: CellzDirect (CLD) Gene Expression Assay for sulfotransferase (SULT2A) at 24 hours (AID 2283694).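 On AC50: potency for increased SULT2A1 mRNA level as induction over DMSO baseline.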 The method, boiled down:
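mRNA is measured by qNPA: probe hybridisation, S1 nuclease digestion, chemiluminescence, in lysates from human primary hepatocytes harvested 24 h after daily dosing. Vehicle was 0.2% DMSO. Phase-contrast microscopy flagged cytotoxicity (yes/no).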
`COC(=O)c1ccccc1S(=O)(=O)NC(=O)Nc1nc(C)nc(OC)n1`: the molecule was classed as inactive.

For `CCOC1Oc2ccc(OS(C)(=O)=O)cc2C1(C)C` (stereo not given), the result was inactive.

What is called AC50 is the midpoint of the concentration-response curve, whichever way the signal moves. `Clc1ccccc1-c1nnc(-c2ccccc2Cl)nn1`: the AC50 was 852 nM (active).

With `O=[N+]([O-])/N=C1\NCCN1Cc1ccc(Cl)nc1`, the molecule was called inactive.

Consider `COC(=O)c1ccccc1S(=O)(=O)NC(=O)N(C)c1nc(C)nc(OC)n1`, for which the call was inactive.

For `CC(C)N(C(=O)COc1nnc(C(F)(F)F)s1)c1ccc(F)cc1`, the outcome was inactive.

Consider `CC(C)(C)C(O)/C(=C\c1ccc(Cl)cc1Cl)n1cncn1` (stereo not given), for which the result was inactive.

With `O=S(=O)(O)C(F)(F)C(F)(F)C(F)(F)C(F)(F)C(F)(F)C(F)(F)C(F)(F)C(F)(F)F`, the molecule was classed as inactive.

With `O=C(NC(=O)c1c(F)cccc1F)Nc1ccc(OC(F)(F)C(F)OC(F)(F)F)c(Cl)c1` (stereo not given), the outcome was inactive.

On to `CCC(C)Nc1c([N+](=O)[O-])cc(C(C)(C)C)cc1[N+](=O)[O-]` (stereo not given), for which the molecule was classed as inactive.

Consider `CC(C)OC(=O)Nc1cccc(Cl)c1`, for which the call was inactive.

Regarding `CCCN(CCC)c1c([N+](=O)[O-])cc(C(F)(F)F)cc1[N+](=O)[O-]`, the molecule was classed as inactive.

For the molecule `CCS(=O)(=O)c1cccnc1S(=O)(=O)NC(=O)Nc1nc(OC)cc(OC)n1`, the result was inactive.

In the case of `CCOCN(C(=O)CCl)c1c(C)cccc1CC`, the result was inactive.

With `C[C@H]1[C@H](c2ccc(Cl)cc2)SC(=O)N1C(=O)NC1CCCCC1`, the molecule was called inactive.

Consider `Cc1cc(C)nc(NC(=O)NS(=O)(=O)c2ccccc2C(=O)OC2COC2)n1`, for which the call was inactive.

With `CCC(C)(NC(=O)c1cc(Cl)c(C)c(Cl)c1)C(=O)CCl` (stereo not given), the result was inactive.

Read-out in a further test: ABC Transporter (ABCB1), ABCB1 (gene 5243)
Description: CLD_ABCB1_48hr: CellzDirect (CLD) Gene Expression Assay for ABC Transporter (ABCB1) at 48 hours (AID 2283695).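 On AC50: potency for induction meaning increase of mRNA over DMSO vehicle.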 The method, boiled down:
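ABCB1 mRNA was measured by quantitative nuclease protection assay (chemiluminescence) 48 h after dosing. Human hepatocyte cultures from two separate donors received fresh dosing solutions daily for two days, with 0.2% DMSO as vehicle. Positive-direction fit against DMSO.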
For `COC(=O)c1ccccc1S(=O)(=O)NC(=O)Nc1nc(C)nc(OC)n1`, the molecule was called inactive.

Regarding `CCOC1Oc2ccc(OS(C)(=O)=O)cc2C1(C)C` (stereo not given), the call was inactive.

As to `O=[N+]([O-])/N=C1\NCCN1Cc1ccc(Cl)nc1`, the molecule was called inactive.

Take `CCN(CC)C(=O)SCc1ccc(Cl)cc1`: the outcome was inactive.

For the molecule `CC(C)N(C(=O)COc1nnc(C(F)(F)F)s1)c1ccc(F)cc1`, the molecule was called inactive.

With `CC(C)(C)C(O)/C(=C\c1ccc(Cl)cc1Cl)n1cncn1` (stereo not given), the AC50 is 31.3 µM (active).

With `CNC(=O)Oc1cccc(N=CN(C)C)c1`, the result was inactive.

Regarding `O=S(=O)(O)C(F)(F)C(F)(F)C(F)(F)C(F)(F)C(F)(F)C(F)(F)C(F)(F)C(F)(F)F`, the outcome was inactive.

Regarding `CCC(C)Nc1c([N+](=O)[O-])cc(C(C)(C)C)cc1[N+](=O)[O-]` (stereo not given), the outcome was inactive.

For `CCCN(CCC)c1c([N+](=O)[O-])cc(C(F)(F)F)cc1[N+](=O)[O-]`, the result was inactive.

For the molecule `O=S1OCC2C(CO1)C1(Cl)C(Cl)=C(Cl)C2(Cl)C1(Cl)Cl` (stereo not given), the AC50 was 29.4 µM (active).

For the molecule `CCS(=O)(=O)c1cccnc1S(=O)(=O)NC(=O)Nc1nc(OC)cc(OC)n1`, the molecule was called inactive.

Take `CCOCN(C(=O)CCl)c1c(C)cccc1CC`: the result was inactive.

For `C[C@H]1[C@H](c2ccc(Cl)cc2)SC(=O)N1C(=O)NC1CCCCC1`, the AC50 is 35.5 µM (active).

In the case of `Cc1cc(C)nc(NC(=O)NS(=O)(=O)c2ccccc2C(=O)OC2COC2)n1`, the molecule was called inactive.

Regarding `CC1(c2ccc(Oc3ccccc3)cc2)OC(=O)N(Nc2ccccc2)C1=O` (stereo not given), the result was inactive.

In the case of `CCC(C)(NC(=O)c1cc(Cl)c(C)c(Cl)c1)C(=O)CCl` (stereo not given), the molecule was classed as inactive.
